Records with an inconclusive call do not appear. Active and inactive are the calls of the source. Unless noted, calls come from the whole dose curve; as a rule, active = well fitted curve in the direction sought with a large enough effect; inconclusive = small, poorly fitted or top-dose-only effect, or another doubt; inactive = no such curve, though single readings can be large; an effect the other way counts as inactive or inconclusive.
Assays:
[1] = molecular target: T1, Hexokinase-4 (Homo sapiens) + Glucokinase regulatory protein (Homo sapiens) (UniProt P35557+Q14397); assay: qHTS assay for inhibitors of recombinant human GCK-GKRP interaction: ADP-Glo assay (AID 743206);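 note: plate controls were DMSO plus enzyme for no effect and no enzyme for full effect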
Procedure, shortened: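 Pin-transferred compounds meet a 15 nM GST-GCK/15 nM FLAG-GKRP/2 uM S6P mix (dispense concentrations). ATP is then added to 0.4 mM final with 5 mM glucose, and the reaction runs 60 min at room temperature. ADP is quantified luminescently.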

[2] = molecular target: T1, Hexokinase-4 (Homo sapiens) + Glucokinase regulatory protein (Homo sapiens); assay: qHTS assay for inhibitors of recombinant human GCK-GKRP interaction: HTRF assay (AID 743207);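 note: 0% = DMSO with GCK present and -100% = DMSO wells lacking GCK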
Procedure, shortened: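 HTRF read-out (ex 320 nm; 615/665 nm emission) after 60 min RT equilibration of 5 nM GST-GCK, 5 nM FLAG-GKRP, 2 uM S6P, compound and anti-FLAG/anti-GST detection antibodies; signal normalized between DMSO wells with and without GCK.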

[3] = High-throughput drug toxicity screening in the BPDCN cell line Gen2.2 (AID 1224824; call rule not given here;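 note: cells exposed to compounds for 48 h before reading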); details: Gen2.2 BPDCN cells; at 45.8 µM (top of the series) unless noted
Procedure, shortened: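 CellTiter-Glo luminescence after 48 h compound exposure of Gen2.2 cells; percent activity set with DMSO as 100% and bortezomib (9.2 uM final) as 0%. Cells seeded at 500 per well, RPMI + 10% FBS, 37 °C.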

[4] = High-throughput drug toxicity screening in the BPDCN cell line Cal-1 (AID 1224825; call rule not given here); details: Cal-1 BPDCN cell viability, qHTS; at 45.8 µM (top of the series) unless noted
Procedure, shortened: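 CellTiter-Glo luminescence after 48 h compound exposure; percent activity scaled with DMSO as 100% and bortezomib (9.2 uM final) as 0%. Cal-1 cells seeded at 500/well in RPMI, 10% FBS, no phenol red.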

[5] = qHTS assay for measurement of the activity of small molecule inhibitors on Zika virus induced Caspase-3 activity in human iPSC derived neural progenitor cells (hNPCs) (AID 1224857); note: % of control where 0% means no effect; nearly all actives have a fitted effect of over 65% in size
Procedure, shortened: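 hNPCs seeded 350 cells/well, cultured 16–20 h; compounds added 1 h before ZIKV (2 FFU/cell), 37 C 6 h. Caspase-Glo 3/7 luminescence after 30 min RT; % inhibition from induction scaled to uninfected (0%) and infected (100%) wells.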

[6] = qHTS assay for cell viability of the p53RE-bla HCT-116 cell line (AID 743292); note: % is set by controls: 0 for no effect and ±100 for the full control effect; nearly all actives have a fitted effect of over 55% in size
Procedure, shortened: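 Viability of compound-treated p53RE-bla HCT-116 cells is taken from ATP-dependent luciferase luminescence. Treatment lasts 16 h at 37 C after a 5 h settling period; detection follows 30 min at room temperature.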

[7] = qHTS profiling of the MIPE4 collection as inhibitors of Plasmodium falciparum (3D7) proliferation (AID 743344; call rule not given here;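 note: scaled between DMSO vehicle wells and 0.29 µM artemisinin as full inhibition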); details: P. falciparum 3D7 in erythrocytes, SYBR Green DNA fluorescence, 72 h; at 28.5 µM (top of the series) unless noted
Procedure, shortened: (§1)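 Parasite DNA was quantified by SYBR Green I fluorescence (ex 485, em 535 nm) after overnight lysis in saponin/Triton buffer at room temperature. Cultures at 0.3% parasitemia and 2.5% hematocrit were first exposed to compound for 72 h at 37 C; signals were normalised to artemisinin (0.29 uM) and vehicle wells.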

[8] = qHTS profiling of the MIPE4 collection as inhibitors of Plasmodium falciparum (DD2) proliferation (Rep 2) (AID 743346; call rule not given here); details: P. falciparum Dd2 in erythrocytes, SYBR Green DNA, 72 h; at 28.5 µM (top of the series) unless noted
Procedure, shortened: as §1

[9] = qHTS profiling of the MIPE4 collection as inhibitors of Plasmodium falciparum (HB3) proliferation (AID 743347; call rule not given here;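 note: plate controls were DMSO vehicle wells for no effect and artemisinin wells for full effect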); details: P. falciparum HB3 in erythrocytes, SYBR Green DNA, 72 h; at 28.5 µM (top of the series) unless noted
Procedure, shortened: as §1

[10] = qHTS Screen of the MIPE 4.0 Collection Against Ewings Sarcoma (RDES) (AID 1259252); note: nearly all actives have a fitted effect of over 35% in size; note: potency is the fitted concentration of half-maximal effect
Procedure, shortened: (§2)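 Log-phase cells in RPMI with 5% FBS attached for 4 h, then received compounds as a titration for 48 h at 37C, 5% CO2. Viability was read by CellTiter-Glo luminescence and normalized to DMSO and no-cell wells.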

[11] = qHTS Screen of the MIPE 4.0 Collection Against Ewings Sarcoma (TC71) (AID 1259253); note: nearly all actives have a fitted effect of over 40% in size; note: potency is the fitted concentration of half-maximal effect
Procedure, shortened: as §2

[12] = qHTS Screen of the MIPE 4.0 Collection Against Ewings Sarcoma (EW8) (AID 1259255); note: nearly all actives have a fitted effect of over 35% in size; note: potency is the fitted concentration of half-maximal effect;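 for viability: 100% = DMSO-treated cells and 0% = medium-only wells without cells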
Procedure, shortened: as §2

[13] = qHTS Screen of the MIPE 4.0 Collection Against Ewings Sarcoma (TC32) (AID 1259256); note: nearly all actives have a fitted effect of over 45% in size; note: potency is the fitted concentration of half-maximal effect
Procedure, shortened: as §2

[14] = qHTS profiling of the MIPE4 collection as inhibitors of Plasmodium falciparum (DD2) proliferation (AID 743345; call rule not given here); details: P. falciparum Dd2 in erythrocytes, SYBR Green DNA, 72 h; at 28.5 µM (top of the series) unless noted
Procedure, shortened: as §1

[15] = qHTS Assay for Identifying Gametocytocidal Compounds (AID 743244);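 note: % is set by controls: 0 for no effect and ±100 for the full control effect; actives lower the fluorescent signal which means gametocytes are killed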; details: P. falciparum 3D7 stage III-V gametocytes, alamarBlue, 72 h; max response: stronger effect = lower value
Procedure, shortened: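 P. falciparum 3D7 stage III–V gametocytes (20,000 cells/well) were exposed to compounds for 72 h at 37 °C, 5% CO2. AlamarBlue was then added for 24 h; decreased resorufin fluorescence (Ex 525/Em 598 nm) indicated loss of viability.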

T1 sequence (P35557 whole entry, looked up): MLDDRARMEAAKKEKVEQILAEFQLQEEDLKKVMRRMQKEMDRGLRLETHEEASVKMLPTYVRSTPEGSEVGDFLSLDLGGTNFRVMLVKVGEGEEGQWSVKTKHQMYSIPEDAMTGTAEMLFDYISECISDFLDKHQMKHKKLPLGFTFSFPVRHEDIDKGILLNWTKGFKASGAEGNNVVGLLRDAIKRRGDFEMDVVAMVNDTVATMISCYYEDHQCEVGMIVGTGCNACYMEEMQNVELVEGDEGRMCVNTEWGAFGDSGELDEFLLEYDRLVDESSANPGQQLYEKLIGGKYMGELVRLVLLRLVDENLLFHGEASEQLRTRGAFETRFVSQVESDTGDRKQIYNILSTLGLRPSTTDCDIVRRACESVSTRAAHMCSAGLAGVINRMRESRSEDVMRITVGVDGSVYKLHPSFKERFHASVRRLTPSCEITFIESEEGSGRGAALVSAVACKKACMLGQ
T1 sequence (Q14397 whole entry, looked up): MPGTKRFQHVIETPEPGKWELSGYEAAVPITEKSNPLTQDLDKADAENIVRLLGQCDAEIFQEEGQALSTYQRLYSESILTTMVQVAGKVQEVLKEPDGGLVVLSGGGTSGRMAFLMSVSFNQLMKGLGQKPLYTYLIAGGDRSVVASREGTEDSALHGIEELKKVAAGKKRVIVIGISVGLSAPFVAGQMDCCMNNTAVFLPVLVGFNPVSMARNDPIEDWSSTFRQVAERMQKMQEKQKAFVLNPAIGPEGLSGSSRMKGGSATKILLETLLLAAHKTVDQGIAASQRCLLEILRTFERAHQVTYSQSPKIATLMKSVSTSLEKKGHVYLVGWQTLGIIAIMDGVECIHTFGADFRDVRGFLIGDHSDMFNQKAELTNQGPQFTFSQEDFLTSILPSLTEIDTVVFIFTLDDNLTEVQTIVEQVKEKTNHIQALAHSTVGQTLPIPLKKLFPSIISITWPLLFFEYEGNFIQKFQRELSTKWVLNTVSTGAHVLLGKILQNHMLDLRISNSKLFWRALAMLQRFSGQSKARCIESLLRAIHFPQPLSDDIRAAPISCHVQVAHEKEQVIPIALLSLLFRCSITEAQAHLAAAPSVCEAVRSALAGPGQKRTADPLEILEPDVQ

CCOC(=O)Nc1ccc(NCc2ccc(F)cc2)nc1N
Potency [1]: inactive
Potency [2]: inactive
cell viability, % of control (lower = more cytotoxic) [3]: 166%
viability (% of control) [4]: 96.5%
Potency [5]: inactive

CC#C[C@]1(O)CC[C@H]2[C@@H]3CCC4=CC(=O)CCC4=C3[C@@H](c3ccc(N(C)C)cc3)C[C@@]21C
Potency [1]: inactive
Potency [2]: inactive
Potency [6]: inactive
parasite growth, % of DMSO control [7]: 7.43%
parasite growth, % of control (lower = inhibition) [8]: 11.9%
growth, % of control [9]: 6.33%
cell viability, % of control (lower = more cytotoxic) [3]: 6.18%
viability (% of control) [4]: 5.97%
Potency [5]: inactive
Potency [10]: 0.187 µM (active)
Potency [11]: 0.264 µM (active)
Potency [12]: 0.418 µM (active)
Potency [13]: 0.264 µM (active)

CCCCc1oc2ccccc2c1C(=O)c1cc(I)c(OCCN(CC)CC)c(I)c1
Potency [1]: inactive
Potency [2]: inactive
parasite growth, % of DMSO control [7]: 6.22%
parasite growth remaining, % of DMSO control (lower = more inhibition) [14]: 6.54%
parasite growth, % of control (lower = inhibition) [8]: 19.3%
growth, % of control [9]: 8.19%
cell viability, % of control (lower = more cytotoxic) [3]: 84.7%
viability (% of control) [4]: 8.13%
Potency [5]: inactive
Potency [10]: 8.33 µM (active)
Potency [11]: 8.33 µM (active)
Potency [12]: 9.35 µM (active)
Potency [13]: 8.33 µM (active)

CC(=O)OCC(CCn1cnc2cnc(N)nc21)COC(C)=O
max response [15]: 13.8% (inactive)
parasite growth, % of DMSO control [7]: 99.1%
parasite growth remaining, % of DMSO control (lower = more inhibition) [14]: 136%
parasite growth, % of control (lower = inhibition) [8]: 91.8%
growth, % of control [9]: 98.2%
cell viability, % of control (lower = more cytotoxic) [3]: 153%
viability (% of control) [4]: 106%
Potency [5]: inactive
Potency [10]: inactive
Potency [11]: inactive
Potency [12]: inactive
Potency [13]: inactive

CN1CCN2c3ccccc3Cc3ccccc3C2C1 (stereo unspecified)
Potency [1]: inactive
Potency [2]: inactive
max response [15]: 25.6% (inactive)
parasite growth, % of DMSO control [7]: 56.9%
parasite growth remaining, % of DMSO control (lower = more inhibition) [14]: 60.5%
parasite growth, % of control (lower = inhibition) [8]: 44.9%
growth, % of control [9]: 99.7%
cell viability, % of control (lower = more cytotoxic) [3]: 83.4%
viability (% of control) [4]: 91.5%
Potency [5]: inactive
Potency [10]: 20.9 µM (active)
Potency [11]: 16.6 µM (active)

CC(C)(C)C(=O)Oc1ccc(S(=O)(=O)Nc2ccccc2C(=O)NCC(=O)O)cc1
max response [15]: 3.13% (inactive)
parasite growth, % of DMSO control [7]: 101%
parasite growth, % of control (lower = inhibition) [8]: 91.4%
growth, % of control [9]: 67.9%
cell viability, % of control (lower = more cytotoxic) [3]: 103%
viability (% of control) [4]: 96%
Potency [5]: inactive
Potency [10]: inactive
Potency [11]: inactive
Potency [12]: inactive
Potency [13]: inactive

Reference: PubChem BioAssay (NCATS)
